This is an account of results in PubChem BioAssay (NCATS).

What all share (experiment): qHTS profiling for inhibitors of Plasmodium falciparum proliferation (AID 504749); further: nearly all actives have a fitted effect of over 60% in size
Settings in all cases: P. falciparum in erythrocytes, SYBR Green DNA, 72 h; series mostly up to 28.7 µM

Assay [1] relates to CP203. An outline of the steps:
(§1)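 Each compound contacts P. falciparum-infected red blood cells for 72 h at 37 C; lysis buffer (Tris, EDTA, saponin, Triton X, SYBR Green I) is added and fluorescence measured next morning; values normalized to controls.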

The test system of assay [2] is CP211. A digest of the protocol: as §1
Assay [3] relates to CP215. A digest of the protocol:
as §1

The subject of assay [4] is CP217. An outline of the steps: as §1
Assay [5] deals with CP237. An outline of the steps:
as §1

In assay [6] the test system is CP238. An outline of the steps: as §1
In assay [7] the test system is CP247. A digest of the protocol: as §1
Assay [8] has as its system CP250. A digest of the protocol: as §1
For assay [9], the system named is CP252. An outline of the steps: as §1
Assay [10] concerns CP256. A digest of the protocol:
as §1

Inconclusive results are not listed. The source made the active and inactive calls. The call rests on the fitted dose curve; in most records, active means well fitted inhibition curve with a large enough effect; inconclusive means small, poorly fitted or top-dose-only effect; inactive means flat fitted curve, though single readings scatter.
Potency means the concentration at half of the fitted maximal effect.

For the compound `O=C(O)c1ccccc1OP(=O)(O)O`, the Potency result in [1], in assay [3], in assay [5], in assay [6], in [7] and in [8] was “inactive” each time. Also, the result in [2], in assay [4], in [9] and in assay [10] was inactive.
Consider `Cc1cc(=O)[nH]c(=S)[nH]1`, for which the Potency entry in [1], in assay [3], in assay [5], in assay [6], in assay [7] and in assay [8] was “inactive” throughout. Besides, the result in assay [2], in assay [4], in assay [9] and in assay [10] was inactive.
Take `CCCCC1(COC(=O)CCC(=O)O)C(=O)N(c2ccccc2)N(c2ccccc2)C1=O`: the Potency result in assay [1], in [3], in assay [5], in assay [6], in [7] and in assay [8] was “inactive” throughout. The result in assay [2], in assay [4], in assay [9] and in [10] was inactive.
In the case of `Cc1cccc(C)c1NC(=O)CC12CCCN1CCC2`, the Potency entry in assay [1], in [3], in [5], in [6], in assay [7] and in assay [8] was “inactive” each time. Moreover, the call in assay [2], in assay [4], in [9] and in [10] was inactive.
With `NCc1ccc(S(N)(=O)=O)cc1`, the Potency entry in assay [1], in assay [3], in [5], in [6], in assay [7] and in assay [8] was “inactive” in each case. For the same compound, the compound was called inactive in assay [2], in assay [4], in assay [9] and in assay [10].
`O=C(O)Cn1c(C(=O)Nc2nc(-c3ccccc3Cl)cs2)cc2ccccc21`: the Potency result in assay [1], in assay [3], in [5], in assay [6], in assay [7] and in [8] was “inactive” in each case. The call in assay [2], in [4], in assay [9] and in assay [10] was inactive.
Take `CCCCCCCCCCC(CO)CCCCCCCC` (stereo not drawn): the Potency result in assay [1], in [3], in [5], in assay [6], in assay [7] and in assay [8] was “inactive” in each case. Also, the compound was classed as inactive in assay [2], in [4], in assay [9] and in [10].
For the compound `COC(=O)c1cccnc1`, the Potency result in assay [1], in assay [3], in [5], in [6], in assay [7] and in assay [8] was “inactive” in each case. Moreover, the compound was classed as inactive in [2], in assay [4], in [9] and in assay [10].
As to `CCCCOC(=O)c1ccc(N)cc1`, the Potency entry in assay [1], in [3], in assay [5], in assay [6], in [7] and in [8] was “inactive” in each case. Further, the call in assay [2], in assay [4], in [9] and in [10] was inactive.
Regarding `Cc1cccc(Nc2ccccc2C(=O)O)c1C`, the Potency entry in assay [1], in assay [3], in [5], in assay [6], in assay [7] and in [8] was “inactive” each time. Moreover, the call in assay [2], in assay [4], in assay [9] and in assay [10] was inactive.
For the compound `CCCCCCCCCCCCCCCCN`, the Potency entry in [1], in [3], in assay [5], in assay [6], in assay [7] and in assay [8] was “inactive” throughout. Also, the result in [2], in [4], in [9] and in [10] was inactive.
For the compound `CCOc1cc(NC(C)=O)ccc1C(=O)OC`, the Potency entry in assay [1], in assay [3], in assay [5], in [6], in assay [7] and in assay [8] was “inactive” each time. Also, the call in assay [2], in [4], in assay [9] and in assay [10] was inactive.
For the compound `O=C1CC[C@@H](C(=O)O)N1`, the Potency entry in [1], in [3], in assay [5], in [6], in assay [7] and in assay [8] was “inactive” in each case. For the same compound, the compound was called inactive in assay [2], in assay [4], in assay [9] and in assay [10].
As to `CCCCCCCCCCCCCCCCCCO`, the Potency result in assay [1], in assay [3], in assay [5], in [6], in assay [7] and in assay [8] was “inactive” in each case. For the same compound, the result in [2], in assay [4], in assay [9] and in [10] was inactive.
`NS(=O)(=O)c1ccc(C(=O)O)cc1`: the Potency entry in [1], in [3], in assay [5], in assay [6], in [7] and in [8] was “inactive” throughout. Also, the compound was called inactive in assay [2], in assay [4], in assay [9] and in [10].
Take `NC(=O)CC[C@@H](N)C(=O)O`: the Potency result in [1], in assay [3], in assay [5], in [6], in assay [7] and in [8] was “inactive” each time. The compound was classed as inactive in assay [2], in assay [4], in assay [9] and in assay [10].
On to `CCc1cccc(CC)c1NC(=O)CN(CC(=O)O)CC(=O)O`, for which the Potency entry in assay [1], in assay [3], in assay [5], in [6], in assay [7] and in assay [8] was “inactive” in each case. Besides, the compound was called inactive in assay [2], in assay [4], in assay [9] and in assay [10].
With `CCCCCCCCCCCCCCCCC(C(=O)O)C(O)(CC(=O)O)C(=O)O` (stereo not drawn), the Potency result in assay [1], in assay [3], in assay [5], in [6] and in assay [8] was “inactive” throughout. The call in [2], in [4], in assay [9] and in assay [10] was inactive. Besides, the Potency in assay [7] was 11.2 µM (active).
Consider `O=C(O)c1ccc(OCCCOc2ccc(C(=O)O)cc2)cc1`, for which the Potency result in [1], in [3], in [5], in assay [6], in assay [7] and in [8] was “inactive” throughout. Moreover, the result in assay [2], in [4], in [9] and in assay [10] was inactive.
With `Cc1cc(C)nc(NS(=O)(=O)c2ccc(N)cc2)n1`, the Potency entry in assay [1], in assay [3], in assay [5], in [6], in assay [7] and in [8] was “inactive” throughout. The call in assay [2], in assay [4], in [9] and in assay [10] was inactive.
On to `Cc1c(I)c(=O)n(-c2ccccc2)n1C`, for which the Potency result in assay [1], in [3], in assay [5], in assay [6], in assay [7] and in assay [8] was “inactive” throughout. The result in [2], in [4], in [9] and in assay [10] was inactive.
With `CCOC(N)=O`, the Potency result in assay [1], in assay [3], in [5], in [6], in assay [7] and in assay [8] was “inactive” each time. Moreover, the call in assay [2], in [4], in assay [9] and in [10] was inactive.
Regarding `COc1ccc(C(=O)N2CCN(CC(=O)N3CCOCC3)CC2)cc1`, the Potency result in assay [1], in assay [3], in assay [5], in assay [6] and in [7] was “inactive” in each case. Moreover, the call in assay [2], in [4], in assay [9] and in assay [10] was inactive.
As to `Cc1c(C(=O)NCCO)[n+](=O)c2ccccc2n1[O-]`, the Potency entry in [1], in assay [3], in [5], in assay [6], in [7] and in [8] was “inactive” in each case. The outcome in assay [2], in assay [4], in assay [9] and in assay [10] was inactive.
As for `NCC1CCC(C(=O)Oc2ccc(CCC(=O)O)cc2)CC1` (stereo not drawn), the Potency result in assay [1], in [3], in assay [5], in [6], in assay [7] and in assay [8] was “inactive” throughout. The outcome in assay [2], in [4], in assay [9] and in assay [10] was inactive.
As for `O=C(O)c1ccccc1C(=O)Nc1ccc(S(=O)(=O)Nc2nccs2)cc1`, the Potency result in assay [1], in [3], in [5], in [6], in [7] and in assay [8] was “inactive” each time. Moreover, the outcome in assay [2], in assay [4], in assay [9] and in [10] was inactive.
Take `OC[C@@H](O)[C@@H](O)[C@H](O)[C@H](O)CO`: the Potency result in assay [1], in assay [3], in [5], in assay [6], in [7] and in assay [8] was “inactive” each time. Also, the call in assay [2], in assay [4], in [9] and in assay [10] was inactive.
For the compound `NC(=O)c1ccc([N+](=O)[O-])cc1Cl`, the Potency result in [1], in [3], in assay [5], in assay [6], in [7] and in [8] was “inactive” throughout. Moreover, the call in assay [2], in assay [4], in [9] and in assay [10] was inactive.
With `COc1ccc2cc(CCC(C)=O)ccc2c1`, the Potency entry in assay [1], in assay [3], in assay [5], in [6], in assay [7] and in [8] was “inactive” each time. Besides, the outcome in [2], in assay [4], in assay [9] and in assay [10] was inactive.
With `COc1ccc(NS(=O)(=O)c2ccc(N)cc2)nn1`, the Potency result in assay [1], in [3], in assay [5], in assay [6], in [7] and in [8] was “inactive” each time. For the same compound, the call in [2], in assay [4], in [9] and in assay [10] was inactive.
As for `Cn1c(=O)c2c(ncn2CCO)n(C)c1=O`, the Potency entry in assay [1], in [3], in assay [5], in assay [6], in [7] and in [8] was “inactive” throughout. Also, the compound was classed as inactive in assay [2], in [4], in assay [9] and in [10].
Consider `CCN(CC)CCc1nc(-c2ccccc2)no1`, for which the Potency entry in assay [1], in assay [3], in assay [5], in assay [6], in assay [7] and in [8] was “inactive” throughout. In addition, the compound was called inactive in assay [2], in [4], in [9] and in assay [10].
Take `O[C@@H]1CO[C@H]2[C@@H]1OC[C@@H]2O`: the Potency result in [1], in assay [3], in assay [5], in assay [6], in assay [7] and in [8] was “inactive” throughout. The result in assay [2], in assay [4], in assay [9] and in [10] was inactive.
Consider `C[C@H]1COc2c(C3(N)CC3)c(F)cc3c(=O)c(C(=O)O)cn1c23`, for which the Potency result in assay [1], in [3], in assay [5], in [6] and in assay [8] was “inactive” throughout. For the same compound, the call in assay [2], in assay [4], in [9] and in assay [10] was inactive.
Consider `OCc1ccc(Cl)cc1Cl`, for which the Potency result in assay [1], in assay [3], in [5], in [6], in assay [7] and in assay [8] was “inactive” throughout. The outcome in assay [2], in assay [4], in [9] and in assay [10] was inactive.
As for `Cc1ccsc1C(=CCCN1CCC[C@@H](C(=O)O)C1)c1sccc1C`, the Potency entry in assay [1], in assay [3], in assay [5], in [6], in assay [7] and in [8] was “inactive” in each case. Also, the result in assay [2], in [4], in assay [9] and in [10] was inactive.
Take `C[C@@H]1CCC[C@H](C)N1`: the Potency entry in assay [1], in [3], in assay [5], in [6], in assay [7] and in assay [8] was “inactive” each time. Further, the result in assay [2], in assay [4], in [9] and in assay [10] was inactive.
For `Cc1cc(O)cc(C)c1Cl`, the Potency entry in assay [1], in assay [3], in assay [5], in assay [6], in [7] and in [8] was “inactive” each time. Besides, the call in assay [2], in assay [4], in [9] and in assay [10] was inactive.
